Measurements published in the supplement of paper PMC10849652.
The full data set covers some 8,800 targets. This sample favours those with a hit. About 0.5% of all pairs of compound and target were hits. A number with no mark means an inactive call.

Assays:
Experiment in all cases: log2 fold change, soluble protein after heating vs DMSO (PISA); higher = thermal stabilisation; K562 lysate, 10 uM; active = over 0.2 and 3.5 SD of the protein, either way, in both replicates (recomputed)
nilotinib = compound: Cc1cn(-c2cc(NC(=O)c3ccc(C)c(Nc4nccc(-c5cccnc5)n4)c3)cc(C(F)(F)F)c2)cn1 [nilotinib]
Outline: (§1)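 Dounce homogenisation of K562 pellets in PBS pH 7.4 with 1 mM MgCl2 produced a crude extract, used at 1 mg/mL protein. Exposure to 10 μM compound lasted 30 min, and aliquots were then heated for 3 min across 48°C-58°C, pooled and brought to 0.5% NP-40 at 4°C. The supernatant after 21,000xg for 90 min was quantified by TMTpro 16plex LC-MS/MS with channel sums equalised. Duplicate values are given as log-two fold change in thermal stability relative to solvent controls.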

[1] = compound: Cc1nc(Nc2n[nH]c3c2CN(C(=O)N[C@H](CN(C)C)c2ccccc2)C3(C)C)c2sccc2n1
Outline: as §1

dasatinib = compound: Cc1nc(Nc2ncc(C(=O)Nc3c(C)cccc3Cl)s2)cc(N2CCN(CCO)CC2)n1 [dasatinib]
Outline: as §1

[2] = compound: Cc1ncc(-c2ccnc(Nc3ccc(S(C)(=O)=O)cc3)n2)n1C(C)C
Outline: as §1

[3] = compound: Cn1cc(-c2ccc3c(c2)CCN3C(=O)Cc2cccc(C(F)(F)F)c2)c2c(N)ncnc21
Outline: as §1

quisinostat = compound: Cn1cc(CNCC2CCN(c3ncc(C(=O)NO)cn3)CC2)c2ccccc21 [quisinostat]
Outline: as §1

tipifarnib = compound: Cn1cncc1[C@@](N)(c1ccc(Cl)cc1)c1ccc2c(c1)c(-c1cccc(Cl)c1)cc(=O)n2C [tipifarnib]
Outline: as §1

[4] = compound: NC(=O)Nc1cc(-c2cccc(F)c2)sc1C(=O)N[C@H]1CCCNC1
Outline: as §1

[5] = compound: NC(=O)c1cnc(N[C@@H]2CCCC[C@@H]2N)nc1Nc1cccc(-n2nccn2)c1
Outline: as §1

[6] = compound: NC1(c2ccc(-c3nc4ccn5c(=O)[nH]nc5c4cc3-c3ccccc3)cc2)CCC1
Outline: as §1

[7] = compound: NCC(=O)Nc1ccc(-n2nc(C(F)(F)F)cc2-c2ccc3c(ccc4ccccc43)c2)cc1
Outline: as §1

vorinostat = compound: O=C(CCCCCCC(=O)Nc1ccccc1)NO [vorinostat]
Outline: as §1

silmitasertib = compound: O=C(O)c1ccc2c(c1)nc(Nc1cccc(Cl)c1)c1ccncc12 [silmitasertib]
Outline: as §1

[8] = compound: O=C1NC(=O)C(c2cnc3ccccn23)=C1c1cn2c3c(cc(F)cc13)CN(C(=O)N1CCCCC1)CC2
Outline: as §1

entospletinib = compound: c1cn2cc(-c3ccc4cn[nH]c4c3)nc(Nc3ccc(N4CCOCC4)cc3)c2n1 [entospletinib]
Outline: as §1

Chain of UniProt Q7Z3V4 (Q7Z3V4 whole entry, looked up): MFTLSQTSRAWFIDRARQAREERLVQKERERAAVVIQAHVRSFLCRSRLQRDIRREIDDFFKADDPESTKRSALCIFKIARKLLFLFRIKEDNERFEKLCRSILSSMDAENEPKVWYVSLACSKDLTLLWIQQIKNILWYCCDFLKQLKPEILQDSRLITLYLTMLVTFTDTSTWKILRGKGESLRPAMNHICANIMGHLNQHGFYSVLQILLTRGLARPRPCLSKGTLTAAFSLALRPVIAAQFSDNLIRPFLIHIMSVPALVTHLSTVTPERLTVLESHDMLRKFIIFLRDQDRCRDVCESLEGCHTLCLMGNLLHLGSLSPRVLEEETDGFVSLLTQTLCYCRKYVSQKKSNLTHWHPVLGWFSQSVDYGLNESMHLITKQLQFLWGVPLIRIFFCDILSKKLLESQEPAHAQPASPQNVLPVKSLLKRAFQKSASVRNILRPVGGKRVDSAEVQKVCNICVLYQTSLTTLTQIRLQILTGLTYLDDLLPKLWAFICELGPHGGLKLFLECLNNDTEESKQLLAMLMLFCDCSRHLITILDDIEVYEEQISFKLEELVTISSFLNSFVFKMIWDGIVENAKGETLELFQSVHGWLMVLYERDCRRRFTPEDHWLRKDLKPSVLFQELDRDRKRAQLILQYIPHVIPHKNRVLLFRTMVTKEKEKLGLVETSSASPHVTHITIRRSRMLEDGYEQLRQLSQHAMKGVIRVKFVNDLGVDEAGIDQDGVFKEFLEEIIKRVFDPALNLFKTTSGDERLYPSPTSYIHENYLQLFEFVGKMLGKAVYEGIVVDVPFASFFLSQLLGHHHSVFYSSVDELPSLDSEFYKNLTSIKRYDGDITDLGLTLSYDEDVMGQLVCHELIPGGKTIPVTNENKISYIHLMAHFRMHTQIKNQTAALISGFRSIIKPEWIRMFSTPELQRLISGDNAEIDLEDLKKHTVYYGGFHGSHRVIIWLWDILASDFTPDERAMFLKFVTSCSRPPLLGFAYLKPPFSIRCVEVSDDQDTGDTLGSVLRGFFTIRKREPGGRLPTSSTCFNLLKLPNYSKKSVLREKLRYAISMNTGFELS
Chain of UniProt P62256 (P62256 whole entry, looked up): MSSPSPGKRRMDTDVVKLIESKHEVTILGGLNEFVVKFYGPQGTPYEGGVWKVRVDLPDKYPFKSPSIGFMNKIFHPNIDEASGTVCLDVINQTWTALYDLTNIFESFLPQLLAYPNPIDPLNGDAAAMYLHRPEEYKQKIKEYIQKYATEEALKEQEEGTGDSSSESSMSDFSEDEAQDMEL
Chain of UniProt Q5TEJ8 (Q5TEJ8 whole entry, looked up): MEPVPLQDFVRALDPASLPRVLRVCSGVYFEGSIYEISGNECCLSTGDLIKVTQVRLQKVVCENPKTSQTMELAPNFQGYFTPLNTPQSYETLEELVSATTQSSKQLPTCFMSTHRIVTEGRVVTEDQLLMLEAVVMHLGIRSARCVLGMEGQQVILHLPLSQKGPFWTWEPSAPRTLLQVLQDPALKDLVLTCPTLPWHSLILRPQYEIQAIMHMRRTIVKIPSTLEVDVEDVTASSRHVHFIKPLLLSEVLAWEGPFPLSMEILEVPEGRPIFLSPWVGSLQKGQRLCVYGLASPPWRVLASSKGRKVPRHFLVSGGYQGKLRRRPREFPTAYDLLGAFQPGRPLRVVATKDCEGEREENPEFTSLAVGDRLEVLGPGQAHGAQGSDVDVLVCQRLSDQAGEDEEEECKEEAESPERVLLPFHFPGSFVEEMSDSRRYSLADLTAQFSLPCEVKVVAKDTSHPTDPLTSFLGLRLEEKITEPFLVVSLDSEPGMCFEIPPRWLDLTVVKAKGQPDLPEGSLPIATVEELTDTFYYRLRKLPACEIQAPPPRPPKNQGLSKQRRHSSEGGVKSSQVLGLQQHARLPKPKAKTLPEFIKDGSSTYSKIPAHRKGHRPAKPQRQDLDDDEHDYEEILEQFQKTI
Chain of UniProt P68366 (P68366 whole entry, looked up): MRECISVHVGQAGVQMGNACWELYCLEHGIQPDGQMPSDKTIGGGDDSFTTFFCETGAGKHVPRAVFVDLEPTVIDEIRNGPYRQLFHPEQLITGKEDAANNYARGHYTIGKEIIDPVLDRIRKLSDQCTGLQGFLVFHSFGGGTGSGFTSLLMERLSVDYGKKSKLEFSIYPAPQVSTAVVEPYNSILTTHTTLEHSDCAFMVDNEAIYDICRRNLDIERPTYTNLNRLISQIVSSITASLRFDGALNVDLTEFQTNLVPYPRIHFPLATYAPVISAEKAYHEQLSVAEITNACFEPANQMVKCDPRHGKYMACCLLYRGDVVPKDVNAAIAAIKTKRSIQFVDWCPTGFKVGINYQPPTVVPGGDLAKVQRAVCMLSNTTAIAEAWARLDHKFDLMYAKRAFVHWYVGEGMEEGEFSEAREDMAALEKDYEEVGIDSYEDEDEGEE
Chain of UniProt Q15386 (Q15386 whole entry, looked up): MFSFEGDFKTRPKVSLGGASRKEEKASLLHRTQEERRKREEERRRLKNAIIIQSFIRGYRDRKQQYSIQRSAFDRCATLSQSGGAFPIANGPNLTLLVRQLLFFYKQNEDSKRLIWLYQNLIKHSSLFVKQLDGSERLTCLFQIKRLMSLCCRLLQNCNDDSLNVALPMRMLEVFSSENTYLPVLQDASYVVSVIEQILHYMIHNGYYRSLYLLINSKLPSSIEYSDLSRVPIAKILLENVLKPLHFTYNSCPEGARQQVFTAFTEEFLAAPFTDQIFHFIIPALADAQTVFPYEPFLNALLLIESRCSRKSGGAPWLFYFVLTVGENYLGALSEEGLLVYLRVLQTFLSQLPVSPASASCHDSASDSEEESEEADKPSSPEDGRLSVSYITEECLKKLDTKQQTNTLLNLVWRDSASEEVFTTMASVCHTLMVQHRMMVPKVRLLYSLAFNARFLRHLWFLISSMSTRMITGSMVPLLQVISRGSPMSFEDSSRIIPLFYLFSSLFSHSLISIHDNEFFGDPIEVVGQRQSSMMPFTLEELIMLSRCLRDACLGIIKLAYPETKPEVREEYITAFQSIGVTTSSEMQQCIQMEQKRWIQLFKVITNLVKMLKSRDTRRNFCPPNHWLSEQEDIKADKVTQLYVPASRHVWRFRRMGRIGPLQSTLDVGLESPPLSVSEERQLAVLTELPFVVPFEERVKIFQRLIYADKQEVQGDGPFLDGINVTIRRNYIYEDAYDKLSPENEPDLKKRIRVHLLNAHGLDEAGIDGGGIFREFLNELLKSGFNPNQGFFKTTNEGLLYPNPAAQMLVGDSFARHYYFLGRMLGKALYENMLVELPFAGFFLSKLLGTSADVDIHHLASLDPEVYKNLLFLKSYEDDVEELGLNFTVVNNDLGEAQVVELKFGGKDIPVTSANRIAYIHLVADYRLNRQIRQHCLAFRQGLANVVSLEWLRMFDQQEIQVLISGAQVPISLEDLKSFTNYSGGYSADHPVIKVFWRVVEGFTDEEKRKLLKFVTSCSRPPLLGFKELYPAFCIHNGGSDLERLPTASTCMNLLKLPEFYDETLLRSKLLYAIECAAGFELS
Chain of UniProt Q6IPR3 (Q6IPR3 whole entry, looked up): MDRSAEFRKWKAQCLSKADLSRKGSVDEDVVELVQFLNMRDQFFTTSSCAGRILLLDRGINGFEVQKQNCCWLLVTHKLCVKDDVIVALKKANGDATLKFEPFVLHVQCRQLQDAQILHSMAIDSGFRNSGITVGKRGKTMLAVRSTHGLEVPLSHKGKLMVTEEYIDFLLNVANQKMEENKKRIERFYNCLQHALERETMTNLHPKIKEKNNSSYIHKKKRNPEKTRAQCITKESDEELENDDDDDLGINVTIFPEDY
Chain of UniProt O43399 (O43399 whole entry, looked up): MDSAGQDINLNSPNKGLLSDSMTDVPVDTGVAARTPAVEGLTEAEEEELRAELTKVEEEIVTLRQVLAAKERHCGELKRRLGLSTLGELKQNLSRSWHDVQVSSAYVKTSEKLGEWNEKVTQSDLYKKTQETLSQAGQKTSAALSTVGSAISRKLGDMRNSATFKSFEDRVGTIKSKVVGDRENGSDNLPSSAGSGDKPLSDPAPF
Chain of UniProt P21580 (P21580 whole entry, looked up): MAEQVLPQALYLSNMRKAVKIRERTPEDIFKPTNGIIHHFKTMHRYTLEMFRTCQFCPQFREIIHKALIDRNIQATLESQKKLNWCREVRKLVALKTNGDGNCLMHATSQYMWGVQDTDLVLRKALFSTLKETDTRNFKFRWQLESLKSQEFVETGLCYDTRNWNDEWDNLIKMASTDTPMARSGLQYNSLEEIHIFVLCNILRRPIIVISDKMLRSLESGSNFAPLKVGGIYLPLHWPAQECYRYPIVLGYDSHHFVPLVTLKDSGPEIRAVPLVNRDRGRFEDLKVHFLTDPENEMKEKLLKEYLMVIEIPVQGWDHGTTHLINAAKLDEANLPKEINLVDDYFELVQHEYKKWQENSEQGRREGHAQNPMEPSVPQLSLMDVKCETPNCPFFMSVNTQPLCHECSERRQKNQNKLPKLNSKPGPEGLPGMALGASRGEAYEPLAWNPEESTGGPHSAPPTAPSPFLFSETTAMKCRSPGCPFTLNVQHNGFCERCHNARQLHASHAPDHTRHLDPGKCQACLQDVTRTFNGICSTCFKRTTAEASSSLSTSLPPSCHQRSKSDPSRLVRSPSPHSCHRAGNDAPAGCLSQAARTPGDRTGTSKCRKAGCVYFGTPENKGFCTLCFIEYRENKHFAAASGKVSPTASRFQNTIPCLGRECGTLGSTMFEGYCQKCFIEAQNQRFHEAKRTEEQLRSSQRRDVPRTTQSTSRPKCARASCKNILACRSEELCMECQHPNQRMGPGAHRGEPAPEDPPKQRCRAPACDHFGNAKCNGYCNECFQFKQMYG
Chain of UniProt Q9NX07 (Q9NX07 whole entry, looked up): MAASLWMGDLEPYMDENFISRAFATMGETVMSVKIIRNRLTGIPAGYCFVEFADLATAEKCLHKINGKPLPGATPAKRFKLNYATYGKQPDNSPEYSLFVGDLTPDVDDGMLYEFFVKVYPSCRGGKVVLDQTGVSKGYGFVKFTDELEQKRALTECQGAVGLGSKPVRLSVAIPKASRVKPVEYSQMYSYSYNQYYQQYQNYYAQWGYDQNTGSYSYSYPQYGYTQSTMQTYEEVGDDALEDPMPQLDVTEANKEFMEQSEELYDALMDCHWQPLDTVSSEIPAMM

| Target | log2 fold change (nilotinib) | log2 fold change [1] | log2 fold change (dasatinib) | log2 fold change [2] | log2 fold change [3] | log2 fold change (quisinostat) | log2 fold change (tipifarnib) | log2 fold change [4] | log2 fold change [5] | log2 fold change [6] | log2 fold change [7] | log2 fold change (vorinostat) | log2 fold change (silmitasertib) | log2 fold change [8] | log2 fold change (entospletinib) |
| --- | --- | --- | --- | --- | --- | --- | --- | --- | --- | --- | --- | --- | --- | --- | --- |
| TUBB1 (UniProt Q9H4B7) | 0.095 | -0.013 | -0.043 | -0.004 | 0.002 | 0.079 | 0.03 | 0.009 | -0.006 | -0.019 | -0.038 | -0.326 (active) | -0.003 | 0.033 | 0.011 |
| THEMIS2 (UniProt Q5TEJ8) | -0.096 | 0.06 | -0.092 | -0.144 | 0.059 | 0.03 | -0.039 | 0.051 | 0.095 | 0.019 | -0.029 | -0.315 (active) | 0.069 | 0.059 | -0.007 |
| TTMP isoform 3 (UniProt Q5BVD1) | 0.118 | -0.023 | -0.079 | -0.022 | -0.046 | -0.475 | -0.089 | 0.048 | 0.116 | -0.113 | 0.253 | 0.191 | -0.074 | 0.167 | -0.032 |
| TRNAU1AP (UniProt Q9NX07) | -0.145 | 0.016 | 0.018 | 0.046 | 0.015 | 0.012 | -0.06 | 0.059 | -0.011 | -0.013 | 0.079 | -0.178 | 0.026 | -0.017 | -0.047 |
| TMEM97 (UniProt Q5BJF2) | 0.098 | 0.053 | 0.018 | 0.124 | -0.005 | 0.046 | 0.057 | 0.011 | -0.034 | 0.023 | -0.016 | 0.152 | -0.039 | 0.071 | 0.004 |
| TPD52L2 isoform 7 (UniProt O43399) | 0.022 | 0.019 | 0.056 | 0.042 | -0.009 | 0.038 | -0.012 | -0.022 | -0.039 | 0.049 | -0.043 | 0.148 | -0.044 | -0.027 | -0.016 |
| TUBA4A (UniProt P68366) | 0.036 | -0.024 | -0.09 | -0.009 | 0.02 | -0.024 | -0.012 | 0.034 | 0.022 | -0.003 | 0.066 | -0.736 (active) | 0.077 | 0.051 | -0.045 |
| UBE2H (UniProt P62256) | -0.021 | -0.041 | 0.046 | 0.02 | 0.021 | -0.015 | -0.049 | 0.014 | 0.005 | -0.041 | 0.023 | 0.093 | -0.003 | -0.003 | -0.012 |
| TTK (UniProt P33981) | 0.007 | 0.236 | -0.014 | 0.185 | 0.013 | -0.062 | -0.147 | 0.034 | -0.001 | -0.057 | -0.009 | -0.183 | 0.004 | -0.03 | -0.039 |
| TUBGCP2 isoform 4 (UniProt Q9BSJ2) | -0.016 | 0.012 | -0.058 | 0.012 | 0.064 | -0.091 | -0.001 | 0.037 | 0 | -0.016 | 0.03 | -0.32 (active) | 0.051 | 0.046 | 0.042 |
| UBE3B (UniProt Q7Z3V4) | 0.041 | -0.006 | 0.055 | -0.011 | 0.053 | -0.077 | -0.102 | 0.041 | 0.14 | -0.026 | 0.117 | -0.838 (active) | 0.061 | 0.007 | 0.115 |
| UBR1 (UniProt Q8IWV7) | -0.022 | 0.01 | -0.012 | 0.013 | 0.046 | -0.093 | 0.007 | 0.021 | -0.006 | -0.021 | -0.04 | -0.239 (active) | 0.025 | 0.008 | -0.024 |
| TUBA1B (UniProt P68363) | -0.043 | -0.009 | -0.051 | -0.036 | 0.01 | -0.021 | 0.002 | 0.041 | 0.002 | -0.013 | -0.005 | -0.66 (active) | 0.018 | 0.026 | 0.01 |
| TMOD1 (UniProt P28289) | -0.029 | -0.032 | 0.011 | -0.02 | 0.014 | -0.007 | -0.013 | 0.031 | 0.008 | -0.015 | 0.005 | -0.312 (active) | 0.02 | -0.005 | 0.01 |
| TYW3 (UniProt Q6IPR3) | -0.033 | 0.017 | -0.006 | 0.035 | 0.027 | -0.126 | -0.018 | -0.014 | 0.046 | 0.017 | 0.036 | -0.694 (active) | 0 | -0.042 | -0.001 |
| UBE3C (UniProt Q15386) | -0.006 | 0.025 | -0.047 | -0.017 | 0.049 | 0.013 | 0.01 | 0.061 | 0.027 | -0.053 | -0.009 | -0.479 (active) | -0.001 | 0 | 0.05 |
| TNFAIP3 (UniProt P21580) | 0.038 | -0.01 | -0.002 | -0.04 | 0.033 | 0.008 | -0.068 | 0.025 | 0.01 | 0.003 |  | -0.12 | -0.003 | 0.004 | 0.044 |
